Reference: PubChem BioAssay
The source made the active and inactive calls. Unless noted, how the calls were made is not given here.

Assays:
[1] = tested on: Wnt5a (protein binding on small-molecule microarray); assay: Wnt5a binders on small-molecule microarray, primary screen, biophysical, 635/667 nm fluorescence (AID 1142); settings: 635 nm fluorescence, higher = more signal;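 further: fluorescence read at 667 nm with signal to noise per printed feature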
[2] = cell viability in Huh7 cells, primary screen, cytotoxicity control for HCV replication inhibitor project, CellTiter-Glo luminescence, basal, 48 h (AID 1143); settings: Huh7 HCV replicon, higher = more signal, called active from +8 up or from −8 down;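 further: Huh7 hepatoma cells carrying a hepatitis C replication reporter with no stimulus; test concentration not given here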
[3] = P. aeruginosa biofilm formation inhibitors, primary screen, PAO1 strain, BacTiter-Glo luminescence, LB-PBS (AID 1144); settings: 12 h, higher = more signal
[4] = CREB reporter modulators without forskolin, primary screen, cell-based, PC12, CRE-LacZ reporter, unstimulated (AID 1145); settings: no forskolin, luminescence, 4.5 h, higher = more signal, called active from +8 up or from −8 down
[5] = CREB reporter modulators under forskolin, primary screen, cell-based, PC12, CRE-LacZ reporter, forskolin-stimulated (AID 1146); settings: luminescence, 4.5 h, higher = more signal, called active from +8 up or from −8 down;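 further: PC12 cells with 6xCRE LacZ reporter stimulated by forskolin 10 µM; beta-galactosidase reporter signal reflecting CREB driven transcription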
[6] = target: Streptavidin (Streptomyces avidinii) (UniProt P22629); assay: streptavidin binders on small-molecule microarray, primary screen, artefact control for SMM compound annotation, biophysical, 635/667 nm fluorescence (AID 1147); settings: streptavidin binding, higher = more signal;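 further: signal reflects streptavidin binding to arrayed compounds as a control protein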
Sequence of Streptavidin (Streptomyces avidinii) (P22629 whole entry, looked up): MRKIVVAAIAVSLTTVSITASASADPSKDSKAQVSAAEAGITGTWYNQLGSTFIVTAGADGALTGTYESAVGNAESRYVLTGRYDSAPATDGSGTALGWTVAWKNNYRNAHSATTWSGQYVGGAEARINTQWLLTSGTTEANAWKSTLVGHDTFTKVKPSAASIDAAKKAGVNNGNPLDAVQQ

[7] = small-molecule binders of probe aInhba, primary screen, biochemical, small-molecule microarray, 635/667 nm fluorescence (AID 1148); settings: higher = more signal;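 further: score merges 667nm spot fluorescence with signal-to-noise for antibody binding to printed compounds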
Torsin-1A (Homo sapiens) [8] = target: Torsin-1A (Homo sapiens) (UniProt O14656); assay: torsin A binders from cell lysate, primary screen, small-molecule microarray, wild-type, 635/667 nm (AID 1149); settings: COS7 hTOR1A-WT lysate, 635 nm fluorescence, higher = more signal
Sequence of Torsin-1A (Homo sapiens) (O14656 whole entry, looked up): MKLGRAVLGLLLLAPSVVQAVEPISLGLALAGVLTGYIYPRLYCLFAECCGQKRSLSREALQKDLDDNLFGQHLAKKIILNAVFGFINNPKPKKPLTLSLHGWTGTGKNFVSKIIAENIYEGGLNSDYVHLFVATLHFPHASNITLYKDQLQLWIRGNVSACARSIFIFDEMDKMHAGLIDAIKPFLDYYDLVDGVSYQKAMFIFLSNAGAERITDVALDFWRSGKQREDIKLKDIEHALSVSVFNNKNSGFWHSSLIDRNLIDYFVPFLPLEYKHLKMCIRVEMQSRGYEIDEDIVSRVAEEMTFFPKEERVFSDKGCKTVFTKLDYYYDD

Torsin-1A (Homo sapiens) [9] = target: Torsin-1A (Homo sapiens) (UniProt O14656); assay: small-molecule binders of mutant TOR1A in lysate, primary screen, cell lysate, small-molecule microarray, COS7 lysate, 635/667 nm fluorescence (AID 1150); settings: COS7 hTOR1A mutant lysate, 635 nm fluorescence, higher = more signal;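 further: score pools 667 nm emission and signal to noise measuring lysate protein binding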
[10] = tested on: Sonic hedgehog protein (Shh); assay: small-molecule binders of Shh protein, primary screen, biochemical, small-molecule microarray, 635/667 nm fluorescence (AID 1151); settings: small-molecule microarray binding, 635 nm fluorescence; higher = more signal;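 further: Shh protein binding to compounds spotted on small-molecule microarray slides; score combines spot fluorescence intensity with signal-to-noise across triplicate slides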
[11] = E. coli DRC41 culture turbidity changes, primary screen, E. coli filamentation inducer project, strain DRC41, OD650, 48 h (AID 1152);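 further: E. coli MC1000 strain DRC41 lacking acrAB efflux pump and sulA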; settings: E. coli DRC41 (acrAB sulA), higher = more signal, called active from +8 up or from −8 down
[12] = small-molecule binders of probe aLefty1, primary screen, biochemical, small-molecule microarray, 635/667 nm fluorescence (AID 1153); settings: higher = more signal;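 further: score merges spot fluorescence with signal-to-noise ratio from the scanned slide images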
[13] = PSAC antagonists in infected red cells, primary screen, cell-based, P. falciparum Indochina, OD700, 1 h (AID 1154); settings: P. falciparum Indochina infected RBC osmotic lysis, higher = more signal, called active from +8 up or from −8 down
[14] = PSAC antagonists in infected red cells, primary screen, cell-based, P. falciparum Indochina, OD700, 2 h (AID 1155);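 further: lysis reports solute entry through the parasite surface anion channel PSAC; channel blockers reduce lysis of infected cells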; settings: P. falciparum Indochina infected erythrocytes, osmotic lysis OD700; higher = more signal, called active from +8 up or from −8 down
[15] = osmotic lysis modulators in infected erythrocytes, primary screen, PSAC antagonist project, cell-based, P. falciparum Indochina, OD700, 3 h (AID 1156); settings: higher = more signal, called active from +8 up or from −8 down
[16] = PSAC antagonists in infected red cells, primary screen, cell-based, P. falciparum Indochina, OD700, 18 h (AID 1157); settings: P. falciparum Indochina infected erythrocytes, osmotic lysis OD700, 18 h; higher = more signal, called active from +8 up or from −8 down
[17] = modulators of S6 phosphorylation in cells, primary screen, cell-based, A549, cytoblot, luminescence, serum-stimulated (AID 1158); settings: A549 phospho-S6 cytoblot, 5 h, higher = more signal;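 further: serum-stimulated A549 lung adenocarcinoma cells; signal is phosphorylated S6 detected by cytoblot immunostaining with HRP secondary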
[18] = target: NADPH oxidase 2 (Homo sapiens) (UniProt P04839); assay: NOX2-dependent H2O2 signal modulators, primary screen, NOX inhibitor project, cell-based, HEK293-NOX2, PMA-stimulated, Amplex Red fluorescence (AID 1159); settings: 45 min, higher = more signal, called active from +8 up or from −8 down; further: test concentration not given here
Sequence of NADPH oxidase 2 (Homo sapiens) (P04839 whole entry, looked up): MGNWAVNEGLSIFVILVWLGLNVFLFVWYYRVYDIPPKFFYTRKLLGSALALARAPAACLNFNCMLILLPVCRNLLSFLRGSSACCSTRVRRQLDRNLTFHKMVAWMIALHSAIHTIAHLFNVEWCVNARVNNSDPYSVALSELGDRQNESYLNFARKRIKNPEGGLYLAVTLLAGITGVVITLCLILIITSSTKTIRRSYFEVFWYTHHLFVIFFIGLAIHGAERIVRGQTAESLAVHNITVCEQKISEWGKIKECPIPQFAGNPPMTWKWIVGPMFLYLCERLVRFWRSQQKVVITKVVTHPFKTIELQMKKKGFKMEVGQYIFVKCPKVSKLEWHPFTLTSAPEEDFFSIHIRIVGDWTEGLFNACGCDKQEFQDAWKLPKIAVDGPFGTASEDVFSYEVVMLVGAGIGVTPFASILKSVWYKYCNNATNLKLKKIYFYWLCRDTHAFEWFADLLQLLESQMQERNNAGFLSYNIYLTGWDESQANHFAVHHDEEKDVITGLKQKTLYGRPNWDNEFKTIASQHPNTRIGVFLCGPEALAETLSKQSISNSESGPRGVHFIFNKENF

[19] = target: NADPH oxidase 4 (Homo sapiens) (UniProt Q9NPH5); assay: NOX4-dependent H2O2 signal modulators, primary screen, NOX inhibitor project, cell-based, HEK293-NOX4, tetracycline-induced, Amplex Red fluorescence (AID 1160); settings: 45 min, higher = more signal, called active from +8 up or from −8 down
Sequence of NADPH oxidase 4 (Homo sapiens) (Q9NPH5 whole entry, looked up): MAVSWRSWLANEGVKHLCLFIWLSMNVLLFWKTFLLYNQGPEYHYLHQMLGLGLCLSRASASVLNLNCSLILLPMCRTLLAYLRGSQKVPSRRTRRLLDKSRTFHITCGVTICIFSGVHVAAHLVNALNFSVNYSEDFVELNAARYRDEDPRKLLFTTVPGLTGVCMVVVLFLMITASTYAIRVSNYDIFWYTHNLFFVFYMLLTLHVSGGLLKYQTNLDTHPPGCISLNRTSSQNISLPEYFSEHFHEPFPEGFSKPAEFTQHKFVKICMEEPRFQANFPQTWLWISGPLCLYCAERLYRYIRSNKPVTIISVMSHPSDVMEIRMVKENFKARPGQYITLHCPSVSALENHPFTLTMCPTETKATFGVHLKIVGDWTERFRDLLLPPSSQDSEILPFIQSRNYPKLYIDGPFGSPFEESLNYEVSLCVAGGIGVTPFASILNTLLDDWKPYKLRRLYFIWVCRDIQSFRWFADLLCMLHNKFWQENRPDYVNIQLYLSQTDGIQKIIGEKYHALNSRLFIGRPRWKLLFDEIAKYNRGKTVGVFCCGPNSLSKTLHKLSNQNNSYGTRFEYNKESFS

[20] = target: NADPH oxidase 5 (Homo sapiens) (UniProt Q96PH1); assay: NOX5-dependent H2O2 signal modulators, primary screen, NOX inhibitor project, cell-based, HEK293-NOX5, Amplex Red fluorescence (AID 1161); settings: HEK293-NOX5, ionomycin, 45 min, higher = more signal
Sequence of NADPH oxidase 5 (Homo sapiens) (Q96PH1 whole entry, looked up): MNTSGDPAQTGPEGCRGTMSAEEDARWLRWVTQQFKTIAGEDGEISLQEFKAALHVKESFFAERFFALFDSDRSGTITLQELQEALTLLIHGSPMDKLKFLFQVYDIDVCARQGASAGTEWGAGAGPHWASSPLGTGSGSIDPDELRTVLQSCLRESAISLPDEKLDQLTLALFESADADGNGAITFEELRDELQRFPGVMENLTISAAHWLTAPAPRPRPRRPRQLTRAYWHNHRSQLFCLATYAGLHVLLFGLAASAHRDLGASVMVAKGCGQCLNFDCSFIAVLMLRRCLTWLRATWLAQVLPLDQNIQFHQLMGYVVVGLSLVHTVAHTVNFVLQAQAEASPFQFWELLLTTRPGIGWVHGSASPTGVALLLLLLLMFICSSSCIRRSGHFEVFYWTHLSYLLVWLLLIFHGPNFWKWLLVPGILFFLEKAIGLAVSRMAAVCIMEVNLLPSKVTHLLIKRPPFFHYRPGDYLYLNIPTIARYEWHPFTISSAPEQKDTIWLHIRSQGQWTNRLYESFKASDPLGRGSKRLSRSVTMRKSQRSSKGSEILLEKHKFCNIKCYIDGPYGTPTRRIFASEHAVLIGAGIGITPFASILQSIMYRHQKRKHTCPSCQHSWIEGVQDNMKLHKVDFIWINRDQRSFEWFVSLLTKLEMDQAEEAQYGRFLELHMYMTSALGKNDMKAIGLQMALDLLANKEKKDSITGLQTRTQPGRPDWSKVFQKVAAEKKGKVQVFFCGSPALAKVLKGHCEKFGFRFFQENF

Row | Structure (SMILES) | composite z-score [1] | z-score [2] | z-score [3] | z-score [4] | z-score [5] | composite z-score [6] | composite z-score [7] | composite z-score (Torsin-1A (Homo sapiens) [8]) | composite z-score (Torsin-1A (Homo sapiens) [9]) | composite z-score [10] | z-score [11] | composite z-score [12] | z-score [13] | z-score [14] | z-score [15] | z-score [16] | z-score [17] | z-score [18] | z-score [19] | z-score [20]
1 | O=C1[C@@H]2[C@@H](CC(COc3ccccc3)=C([C@H](O)CCc3ccccc3)[C@@H]2CO)C(=O)N1Cc1ccccc1 | -0.0252 | -2.37 (inactive) | -0.423 (inactive) | 4.74 (inactive) | 0.831 (inactive) | 0.541 | -0.274 | -0.19 | 0.167 | 0.801 | 0.17 (inactive) | -0.0867 | 27.8 (active) | 21.8 (active) | -0.602 (inactive) | 2.05 (inactive) | 0.05 | -2.32 (inactive) | -0.526 (inactive) | -1.59
2 | COCCOC(=O)N1C(=O)[C@@]2(c3ccccc31)[C@H](C(=O)N1CCN(c3ncccn3)CC1)[C@H]1C(=O)O[C@H](c3ccccc3)[C@H](c3ccccc3)N1[C@@H]2c1ccccc1OCCO | 0.404 | -4.29 (inactive) | -1.51 (inactive) | -2.11 (inactive) | -0.885 (inactive) | 0.631 | -0.0323 | 0.545 | 0.0291 | 1.53 | 2.86 (inactive) | 0.867 | 10 (active) | 1.18 (inactive) | -0.427 (inactive) | 0.0951 (inactive) | 1.89 | 0.89 (inactive) | 1.09 (inactive) | 0.791
3 | C=CCOC(=O)[C@H]1[C@@H]2C(=O)O[C@@H](c3ccccc3)[C@@H](c3ccccc3)N2[C@@H](c2ccc(OCCOC(=O)[C@H]3C[C@H]4C(=O)N[C@@H](CC(C)C)C(=O)N4[C@H]3c3ccc(O)cc3)cc2)[C@]12C(=O)Nc1ccccc12 | 0.809 | -0.351 (inactive) | -1.22 (inactive) | -0.26 (inactive) | 0.146 (inactive) | 0.137 | 0.0544 | 0.739 | 1.18 | 2.06 | 0.324 (inactive) | 0.13 | 1.64 (inactive) | 0.998 (inactive) | 3.83 (inactive) | 0.964 (inactive) | 0.758 | 1.2 (inactive) | 0.776 (inactive) | 1.4
4 | COc1ccc(C(O)C2C=CC3C(=O)NC(=O)C3N2Nc2ccc(Cl)cc2Cl)c2ccccc12 (stereo not given) | -0.181 | -1.74 (inactive) | -1.13 (inactive) | 1.01 (inactive) | -0.525 (inactive) | 0.767 | -0.0757 | -0.392 | 0.275 | 0.461 | -0.866 (inactive) | 0.379 | 2.37 (inactive) | 1.44 (inactive) | -0.46 (inactive) | 1.78 (inactive) | -0.101 | -0.0689 (inactive) | -5.63 (inactive) | -1.58
5 | COCC(=C=CC[C@H](O)c1ccccc1OCCO)C[C@H](O)COCc1ccccc1 | 1.16 | -0.729 (inactive) | 1.27 (inactive) | 5.1 (inactive) | 0.497 (inactive) | 0.259 | 0.0541 | 1.29 | 1.13 | 1.73 | -0.186 (inactive) | 0.131 | 9.07 (active) | 1.07 (inactive) | 0.287 (inactive) | 0.896 (inactive) | -0.408 | 0.0204 (inactive) | -1.22 (inactive) | -1.92
